PubChem BioAssay (NCATS)
Results filed as inconclusive are left out. Active and inactive are the calls of the source. Calls follow the shape of the dose curve; as a rule, active = well fitted inhibition curve with a large enough effect; inconclusive = small, poorly fitted or top-dose-only effect; inactive = no such curve, though single readings can be large or run the other way.

Assay: BET inhibitor-based combinations targeting novel dependencies in MECOM-rearranged (r) AML: UCSD-AML1 cell line (AID 2202235); also: nearly all actives have a fitted effect of over 40% in size;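 as to viability (% of control): plate controls were DMSO vehicle wells for no effect and blank wells for full effect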
Conditions: UCSD-AML1 AML cells viability, CellTiter-Glo, 48 h; series mostly up to 46 µM; viability (% of control): at the top concentration
Procedure, shortened: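 Cells at 500/well were exposed for 48 hr to MIPE v5.0 drugs as 11-point dose curves. Viability was read by CellTiter-Glo luminescence and normalized to DMSO and empty-well controls. Activity was expressed as AUC and per-cell-line Z-AUC.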
Potency is read from the fitted curve at half-maximal effect.

Structure (SMILES) | viability (% of control) | Potency
CCOC(=O)c1ccc(C#Cc2ccc3c(c2)C(C)(C)CCS3)nc1 | 91.7% (inactive) | –
O=C1OC2(CCC(C(=O)Nc3ccn(-c4ccccc4F)n3)CC2)c2cnccc21 (stereo not drawn) | 103% (inactive) | –
O=C(NCc1ccccc1)[C@H](Cc1ccccc1)NC(=O)[C@H]1O[C@@H]1C(=O)NCCc1ccc(O)cc1 | 94.6% (inactive) | –
O=C1S/C(=C\c2ccc(OCc3cccc(B(O)O)c3)cc2)C(=O)N1Cc1ccc(F)cc1 | 108% (inactive) | –
COc1ccc(/C=C\c2cc(OC)c(OC)c(OC)c2)cc1O | – | 11.8 nM (active)
COc1cc(=C2C=c3ccccc3=N2)[nH]/c1=C/c1[nH]c(C)cc1C | – | 3320 nM (active)
CN(C)Cc1cccc(N=C(c2ccccc2)c2c(O)[nH]c3cc(C(N)=O)ccc23)c1 | 108% (inactive) | –
CC[C@@]1(O)C(=O)OCc2c1cc1n(c2=O)Cc2c-1nc1cc(F)c(C)c3c1c2[C@@H](N)CC3 | – | 4.2 nM (active)
CN[C@@H](C)C(=O)N[C@H](C(=O)N1CCC[C@H]1c1nc(C(=O)c2ccc(F)cc2)cs1)C1CCCCC1 | – | 20900 nM (active)
Cc1cc(/C=c2/sc3nc4ccccc4n3c2=O)c(C)n1-c1ccccc1 | 88% (inactive) | –
CN1C/C=C/CCOc2cccc(c2)-c2ccnc(n2)Nc2cccc(c2)C1 | – | 148 nM (active)
Fc1ccc(-c2csc3ncnc(NCc4ccc5c(c4)OCO5)c23)cc1 | – | 20900 nM (active)
C=C1[C@H](OC(=O)/C=C(\C)CC)C[C@@H](C(C)C)[C@@H]2[C@H]([C@@H](C)OC(C)=O)C(=O)C[C@@H]12 | 117% (inactive) | –
CCn1c(=O)c(-c2ccc(-c3cncc(C)n3)cc2Cl)cc2cnc(NCCC3CCN(C)CC3)nc21 | 99.8% [at 5.12 µM] (inactive) | –
C[C@@H](Oc1ccc2[nH]nc(/C=C/c3cnn(CCO)c3)c2c1)c1c(Cl)cncc1Cl | – | 1050 nM (active)
CC(C)NC(=O)C1CCC(n2c(NC(=O)c3ccc(F)cc3)nc3ccc(CN4CCC(C(C)(C)O)CC4)cc32)CC1 (stereo not drawn) | 87.4% [at 15.6 µM] (inactive) | –
CC[C@H](CO)Nc1nc(NCc2ccccc2)c2ncn(C(C)C)c2n1 | – | 26300 nM (active)
C=CCc1cccc(/C=N/NC(=O)CN2CCN(Cc3ccccc3)CC2)c1O | – | 23500 nM (active)
CCOc1cc(/C=C2/C(=O)N(c3ccccc3)N=C2C)cc(Cl)c1OCC(=O)OC | 101% (inactive) | –
CCS(=O)(=O)Nc1ccc(Oc2ccc(F)cc2F)c(-c2cn(C)c(=O)c3[nH]ccc23)c1 | – | 132 nM (active)
N#Cc1ccc(N(Cc2ccc(Br)cc2)n2cnnc2)cc1 | 99.6% (inactive) | –
O=C([O-])C[O-].[Pt+2] | 102% (inactive) | –
CSC[C@H]1CN(Cc2c[nH]c3c(N)ncnc23)C[C@@H]1O | 90.7% (inactive) | –
COc1nc(OCc2cccc(-c3ccccc3)c2C)ccc1CNCCNC(C)=O | – | 20900 nM (active)
CN(C)CC[C@H](CSc1ccccc1)Nc1ccc(S(=O)(=O)NC(=O)c2ccc(N3CCN(Cc4ccccc4-c4ccc(Cl)cc4)CC3)cc2)cc1[N+](=O)[O-] | – | 2950 nM (active)
C=CC(=O)N[C@H]1CCOC[C@H]1Nc1ncc2cc(-c3c(Cl)c(OC)cc(OC)c3Cl)ccc2n1 | 87.5% (inactive) | –
COc1ccc(S(=O)(=O)Nc2cc(-c3csc(C#N)c3)ccc2C)cc1 | – | 148 nM (active)
COc1cc(C)c(/C=C/C(C)=C/C=C/C(C)=C/C(=O)O)c(C)c1C | 89.5% (inactive) | –
